From PubChem BioAssay
Hits are enriched below; roughly 1.3% of the tested compounds scored in any of these assays.
NPR2 activator: GC-B (human) receptor activation | 0.11% of 370,000 active | HEK293-GC-B cells, CNP EC30, cGMP TR-FRET; 0% at EC30 CNP, 100% saturating CNP | activation, % at 10 µM | AID 1920062;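 active means activation at 10 µM reaching about 35% in either raw or pattern-adjusted values, limit read from the data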
NPR1 activator: GC-A (human) enzyme activation; P16066; HEK293 GC-A cells, cGMP TR-FRET, EC30 ANP; 0% at EC30 ANP, 100% saturating ANP; activation, % at 10 µM; 0.14% of 370,000 active; in the data active means activation above about 40%
HIF activator: HIF pathway transcriptional activation; 0.32% of 300,000 active; AID 1910; activation, % at 7.5 µM (by protocol); U2OS HRE-luciferase reporter, luminescence; normalized: DMSO 0%, desferrioxamine 100%;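 active means mean activation of at least 10% of the iron chelator positive control signal, with at least half of replicates also reaching 10%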
proKLK7 act: proKLK7 (human) activation, primary screen. P49862. purified proKLK7, EDANS-DABCYL substrate fluorescence; 100% is mature enzyme control, 0% vehicle. activation, % at 7 µM. 0.9% of 370,000 active;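 active means activation above the mean of all tested compounds plus 3 SD, computed per campaign excluding outliers beyond control limits, cut at about 13% in these data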
proKLK7 act conf: confirmation of human kallikrein-7 zymogen activators; shares compounds with proKLK7 act; purified proKLK7, EDANS-DABCYL substrate fluorescence; scaled: vehicle 0, mature enzyme 100; activation, % at 7 µM; 68% of 3,200 active;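 active means activation, as change over the incubation, above the mean of all tested compounds plus 3 SD, cut at about 13% in these data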
EDANS interfere: optically interferes with EDANS-DABCYL signal, flagging KLK7 hits | EDANS-DABCYL substrate fluorescence interference, no enzyme, 4 h; solvent 0%, active enzyme control 100% | activation, % at 7 µM | 80% of 3,200 active | shares compounds with proKLK7 act;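 active means activation above the all-compound mean plus 3 SD, ignoring values outside control-based bounds, cut at about 4.8% in these data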;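 further: value is the 4 h activation minus the activation read at time zero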
K7 EDANS ctr: optically interferes with EDANS-DABCYL fluorescence, kallikrein-7 activator counter-screen. shares compounds with proKLK7 act. EDANS-DABCYL peptide fluorescence interference, no enzyme. EC50, µM. 20% of 250 active. AID 720493;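 active means compounds that raise the fluorescence signal in this interference counterscreen, with EC50 at or below 10 µM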;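 further: intact quenched peptide substrate alone read at 355 nm excitation and 520 nm emission; signal is fluorescence gain from T0 to T4 after four hours at room temperature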
An asterisk follows results filed as active; i = inactive; · = no result shown.

SMILES	NPR2 activator	NPR1 activator	HIF activator	proKLK7 act	proKLK7 act conf	EDANS interfere	others
COc1ccc(OC)c(/C=N/NC(=O)c2ccc(=O)[nH]n2)c1	-7	-1	0	16*	17*	20*
CCc1c(C)c2cc(Cl)c(O)c(CN3CCCCC3)c2oc1=O	5	7	0	51*	69*	72*
FC(F)(F)c1cc(-c2cccs2)nc2ncnn12	-4	-2	0	19*	67*	66*
CS(=O)(=O)N[C@@H]1C[C@@H]2O[C@@H](CO)CC[C@@H]2O[C@@H]1CCc1ccc(/C=C/c2ccccc2)cc1	5	6	·	-1	·	·
CCCCOc1ccc(C(=O)NC2CCCCN(Cc3cccc(Cl)c3)C2=O)cc1 (stereo not given)	3	-1	·	1	·	·
CN(C)/C=N/c1nc2nccc(-c3ccc(Cl)cc3)n2n1	4	-2	0	18*	66*	69*
CCCCCCCCN1C(=O)[C@@H](CC(=O)NCCCN2CCCC2=O)C[C@@]2(C(=O)OC)C1=C[C@H](COCc1ccccc1)O[C@@H]2C	10	4	·	1	·	·
O=C(NC1CCCCCC1)c1cc2c(=O)n3ccccc3nc2s1	-4	8	3	25*	16*	7.9*	K7 EDANS ctr=>70
COc1ccc2[nH]c3c(=O)n(Cc4ccncc4)cnc3c2c1	-4	-1	1	13*	7	9.8*
O=c1nc(-c2ccccc2)c2cc(Cl)ccc2[nH]1	-7	-4	-3	14*	29*	28*
Cc1ccc(C(=O)Nc2ccc3nccnc3c2)cc1	-4	4	-1	13*	45*	38*	K7 EDANS ctr=9.2*
CCC[C@H]1[C@@H](NC(=O)/C=C/c2ccccc2)CC[C@@]23CCCN2C(=O)CCC[C@@H]13	1	-1	·	·	·	·
CCN1CCCC1Cn1cnc2c([nH]c3ccc(OC)cc32)c1=O (stereo not given)	-2	3	0	24*	9	10*
COc1cc(C=NNC(=O)CN2CCN(Cc3ccc(C)cc3)CC2)cc(OC)c1O	0	-2	·	-12	·	·
CSc1ccccc1-c1cnc2cccnn12	5	4	·	7	·	·
CCOC(=O)N1CCN(C(=O)Nc2ccc3nc(-c4ccccn4)c(-c4ccccn4)nc3c2)CC1	4	9	1	32*	32*	33*
O=C(Nc1ccc(NC(=O)c2ccccc2O)cc1)Nc1ccc(F)cc1F	-1	0	0	31*	16*	10*	K7 EDANS ctr=9.7*
CCN(CC)C(=O)c1ccc(C(CCOC(=O)Oc2ccccc2)c2ccc(OC)cc2)cc1 (stereo not given)	2	7	·	1	·	·
c1ccc(-c2c[nH]c3ccc(OCc4ccc5ccccc5n4)c(-c4ccccc4)c23)cc1	-6	-2	·	1	·	·
COc1ccc(-c2cc(C(=O)OCC(=O)N3CCCC3)c3ccccc3n2)cc1	-8	6	1	17*	-18	-28
CC(C)(C)OC(=O)NCc1ccccc1/C=C/S(=O)(=O)NCc1ccc(F)cc1	-1	-7	·	0	·	·
COCc1cc(C)nc(SCC(=O)Nc2nc(C)cs2)c1C#N	5	8	-1	76*	140*	136*
Cc1cc(C)c2nc(N3C(=O)C(O)=C(C(=O)c4ccco4)C3c3cccc(O)c3)sc2c1 (stereo not given)	-3	-2	·	14*	20*	22*
NS(=O)(=O)c1ccc(CCNC(=O)c2ccc3c(c2)N(Cc2ccccc2)CCS3)cc1	-8	-10	-1	-16	·	·
CCc1cc(=O)oc2cc(C)cc(OCC(=O)C(C)(C)C)c12	-4	-6	0	6	·	·
SMILES	NPR2 activator	NPR1 activator	HIF activator	proKLK7 act	proKLK7 act conf	EDANS interfere	others
CCCCCCC12C(=Cc3cc4c(cc31)OCCO4)c1cc(OC)c(OC)cc1C(CC(=O)OC)N2C(=O)OC (stereo not given)	-1	-1	·	17*	-5	-17
COCCCn1c(C(=O)N2CC(C)OC(C)C2)cc2c(=O)n3ccccc3nc21 (stereo not given)	10	10	0	83*	70*	71*
COC(=O)CSc1cc(SCC(=O)OC)c(C#N)c(SCC(=O)OC)c1	14	20	0	1	·	·
COc1ccccc1Oc1c(C)oc2c(CN(C)C)c(O)ccc2c1=O	-2	2	0	51*	66*	71*
CC1=C(C#N)C(c2cccnc2)C2=C(CC(C)(C)CC2=O)N1 (stereo not given)	-1	-6	0	38*	67*	52*	K7 EDANS ctr=>70
CCCSc1ncc(Cl)c(C(=O)Nc2ccc(S(=O)(=O)N3CC(C)OC(C)C3)cc2)n1 (stereo not given)	2	1	0	67*	-145	-145
COc1ccc(/C=C(/NC(=O)c2ccccc2)C(=O)N/N=C/c2sccc2C)cc1	2	-8	0	24*	152*	122*
CCN(CC)Cc1c(O)ccc2c(=O)c(Oc3ccccc3OC)c(C)oc12	2	5	0	89*	65*	69*
CCn1c(COc2ccccc2)nnc1SCC(=O)Nc1ccc(S(=O)(=O)Nc2cc(C)nc(C)n2)cc1	2	-2	·	0	·	·
O[C@H](COc1cccc(Br)c1)CN1CCC(C(O)(c2ccccc2)c2ccccc2)CC1	-15	-17	·	0	·	·
CS(=O)(=O)Nc1ccc(-c2ccc3nccn3c2)cc1	-6	-1	·	0	·	·
COc1cc2sc(-c3ccc(S(C)(=O)=O)cc3)c(C(=O)NCc3ccc(C)o3)c2cc1OC	0	2	·	14*	23*	31*
CC[C@H]1CC2CN3CCc4c([nH]c5c([C@H]6C[C@H]7[C@H](CC)CN(C)[C@@H](Cc8c6[nH]c6ccccc86)[C@H]7C(=O)OC)c(OC)ccc45)C(C(=O)OC)(C2)C13	·	·	-1	·	·	·
O=C(CSc1nnc(-c2cnccn2)n1-c1ccccc1)c1ccc(F)cc1	-4	2	·	0	·	·
Cc1ccccc1NC(=O)COC(=O)COc1ccc2ccc(=O)oc2c1	-6	-3	·	14*	16*	-2	K7 EDANS ctr=i
CCN1C(=O)c2cccc3c(S(=O)(=O)Nc4ccccc4)ccc1c23	·	·	1	·	·	·
O=C(OCC#CCSc1nnc(-c2cccc3ccccc23)o1)c1ccc(OC(F)F)cc1	-2	-3	·	·	·	·
Nc1nc(=S)c2ncn(C3CCCCC3)c2[nH]1	28	27	·	0	·	·
Nc1cccc(-c2cn3cccnc3n2)c1	-3	-1	4	0	·	·
CCOC(=O)N1CCC(N2C(=O)c3ccccc3C2=O)CC1	1	-2	0	0	·	·
Cc1ccc(S(=O)(=O)C(C#N)c2nc3ccccc3nc2OCCO)cc1 (stereo not given)	4	2	0	-2	·	·
COc1ccc(CCNC(=O)Nc2ccc3c(c2)c(=O)n(C)n3CC=C(C)C)cc1OC	0	0	·	26*	3	5.4*
CC(C)C[C@H](NC1(C(=O)NC2CCCCC2)CCC1)C(=O)NCC(c1ccccc1)c1ccccc1	-3	-4	·	·	·	·
COc1ccc2c(c1)cc1n2CCN=C1NCCO	4	0	0	17*	20*	27*
